Source: PubChem (National Center for Advancing Translational Sciences (NCATS))
S2 tox – reduces viability in counter-screen for ATXN expression inhibitors | S2 cells (HEK-293 line with an ATXN2-luciferase reporter) viability, CellTiter-Fluor protease fluorescence, 24 h | Potency, µM (doses to about 56.7 µM), most hits filed as cytotoxic | actives 0.49% (n = 400,000); further: nearly all actives have a fitted effect of over 40% in size
Nrf2 inh – blocks Nrf2 signaling; AID 504444; actives 2.1% (n = 360,000); Potency, µM (titrated, usually from 46 µM), for inactives: at the top dose activity change, negative = inhibition, actives largely listed as inhibitors; A549 ARE-Fluc reporter, luciferase luminescence, 18-24 h; further: on the % scale 0 is the no-effect control and ±100 the full control effect; nearly all actives have a fitted effect of over 60% in size
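Reporter: ARE-Fluc in A549. Exposure: 18-24 h, 37 °C, 5% CO2, 5% FBS OPTI-MEM. Readouts: fluorescent cytotoxicity (CellTiter-Fluor), then luminescent Nrf2 signal after BugLite.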
A549 viability – counter-screen for Nrf2 inhibitors: cytotoxicity in A549 cells | A549 ARE-Fluc cells, CellTiter-Fluor viability, 18-24 h | Potency, µM (highest dose often 46 µM), for inactives: top-dose activity change, negative = cytotoxicity, most hits filed as inhibitors | actives 0.16% (n = 390,000) | AID 504648; further: on the % scale 0 is the no-effect control and ±100 the full control effect
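A549 ARE-Fluc cells in 5% FBS OPTI-MEM, 5000 cells/well, rested 2 h then exposed to compounds in concentration-response for 18-24 h at 37 °C. Viability by CellTiter-Fluor fluorescence (Ex 405/Em 525) after 30 min; luciferase luminescence (BugLite, 15 min, RT) read afterwards.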
ATXN2 expr inh – reduces ATXN2 reporter expression in HEK-293 cells; HEK-293 ATXN2-luciferase reporter, luminescence, 24 h; Potency, µM (top dose mostly 57 µM), inactives show at the highest dose activity change, negative = inhibition, most hits filed as inhibitors; actives 0.72% (n = 360,000); further: on the % scale 0 is the no-effect control and ±100 the full control effect; nearly all actives have a fitted effect of over 55% in size
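ATXN2-luciferase reporter cells (luciferase flanked by upstream and downstream ATXN2 gene portions) were treated 24 h at 37 °C with compounds at up to 57 uM. SteadyGlo luminescence gave expression; GF-AFC fluorescence gave viability.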
Nrf2 ARE act – activates Nrf2 signaling. AREc32 ARE-luciferase reporter (MCF7-derived line), luminescence, 24 h. AID 624171. actives 0.31% (n = 410,000). Potency, µM (titrated, usually from 46.1 µM), for inactives: top-dose activation, usual class: activators; further: % of control where 0% means no effect; nearly all actives have a fitted effect of over 65% in size
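Quantitative high-throughput format: AREc32 reporter cells, 1000 per well, received compound by pin transfer and were incubated 24 hr at 37 deg C, 5% CO2, before Steady-Glo luminescence detection.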
The depositor's hits bear a star; i = inactive; ? = inconclusive; . = no result given; [ ] = dose if it differs, or a comment. Sampled rows, rich in hits. Any-hit rate of the full collection: about 2.9%. The call rests on the fitted dose curve; in most records, active means well fitted curve in the direction sought with a large enough effect; inconclusive means small, poorly fitted or top-dose-only effect, or another doubt; inactive means no such curve, though single readings can be large; an effect the other way counts as inactive or inconclusive. Potency means the concentration at half of the fitted maximal effect.

SMILES	S2 tox	Nrf2 inh	A549 viability	ATXN2 expr inh	Nrf2 ARE act
Cc1ccccc1NC(=O)CSc1nnc(-c2ccccn2)o1	i	16%	1%	9%	1%
O=S(=O)(c1c(F)cccc1F)N1CCN(S(=O)(=O)c2c(F)cccc2F)CC1	.	?	-4%	.	.
CN(C)c1cc[n+](CC(=O)Nc2ccc(OC(F)F)cc2)cc1	i	23µM*	-7%	-20%	2%
COc1ccc(N2CC(C(=O)Nc3ccc(S(=O)(=O)N4CCCCC4)cc3)CC2=O)cc1 (stereo unspecified)	i	21µM*	-1%	-1%	0%
COc1ccc(OC)c(C(c2nnnn2Cc2ccco2)N2CCN(C)CC2)c1 (stereo unspecified)	i	5%	3%	.	0%
CC(=O)N1CCc2c(sc(NC(=O)c3ccc([N+](=O)[O-])o3)c2C#N)C1	?	26µM*	21µM*	-16%	?
Cc1cc(Br)c(S(=O)(=O)NCc2ccncc2)cc1C	i	3.7µM*	-19%	-21%	0%
COc1ccccc1C1C(C(=O)c2cc3ccccc3o2)=C(O)C(=O)N1c1cc(C)on1 (stereo unspecified)	i	-12%	-5%	.	18%
c1ccc(C2=Nn3c(nnc3-c3cccs3)SC2)cc1	i	-9%	-1%	-7%	?
COCCN(CCOC)C(=O)c1ccc(CSc2nc3ccccc3s2)cc1	i	13µM*	-17%	-18%	6%
N#Cc1ccccc1NC(=S)NC(=O)c1cccs1	i	1%	2%	.	16µM*
CCOc1ccccc1NC(=O)C1CCN(S(=O)(=O)Cc2ccccc2)CC1	i	23µM*	-1%	11%	0%
O=C(Nc1cccc(C(F)(F)F)c1)C1CCN(S(=O)(=O)c2cccc3nsnc23)CC1	?	21µM*	-4%	?	8%
NNc1nc(-c2ccccc2)nc2sc3c(c12)CCCC3	i	?	8%	0%	1.4µM*
Cc1ccc(C)c(N2CCN(C(=O)CCCN3C(=S)NC(C)(C)CC3C)CC2)c1 (stereo unspecified)	?	16µM*	-5%	?	-1%
Cc1ccc(C(=O)NCCSc2ccc(Cl)cc2)cc1S(=O)(=O)Nc1ccccc1	i	15µM*	?	-31%	3%
O=C(COc1ccccc1Cl)Nc1ccc(N2CCN(C(=O)c3ccccc3)CC2)cc1	?	?	-16%	18µM*	-2%
O=C1C(=C(c2ccccc2)c2ccccc2)Nc2ccccc21	?	?	?	-12%	13µM*
Cc1cc(C)n(-c2ccc(C(=O)Nc3cccnc3Cl)cc2)n1	i	?	-9%	.	0%
CCOC(=O)c1ccc(NC(=O)CCCn2c(=O)c3cccn3c3ccccc32)cc1	.	4%	-2%	.	-1%
CC1CCCN(C(=O)c2ccc(OC3CCN(CCc4ccccc4)CC3)cc2)C1 (stereo unspecified)	?	16µM*	1%	.	0%
COc1ccc(-c2ccc(C3C4C=CCC(C)C4C(=O)N3Cc3ccccc3)c(F)c2)cc1C (stereo unspecified)	.	-22%	11%	.	.
COc1ccc(NC(=O)COc2ccc(N(C)S(=O)(=O)c3ccc(Cl)cc3)cc2)cc1	i	13µM*	-16%	-24%	-1%
CCc1ccc(S(=O)(=O)c2cn(Cc3ccccc3)c3cc(N4CCCC4)c(F)cc3c2=O)cc1	.	6%	-3%	.	0%
COC(=O)c1cc2c(=O)c3ccccc3oc2nc1C	i	?	0%	44%	7.9µM*
SMILES	S2 tox	Nrf2 inh	A549 viability	ATXN2 expr inh	Nrf2 ARE act
CCn1c(=O)sc2cc(NS(=O)(=O)c3ccc(C)cc3)ccc21	?	18µM*	0%	34%	9%
O=C(N/N=C/c1ccccn1)c1cc(-c2ccc(Cl)cc2)nc2ccccc12	i	9.2µM*	?	?	8%
CCCN1CCN(C(=O)c2cnn(-c3ncc4c(n3)-c3ccccc3CCC4)c2COC)CC1	i	.	.	.	.
CN(C)CCNc1nc(-c2ccco2)c2c(c1C#N)CC(C)(C)OC2	i	25%	.	-32%	6%
CN(C)/C=C1/N=C(c2ccccc2)OC1=O	i	.	7%	12%	1%
Cc1cc(C(=O)CSc2nnc(-c3cccs3)o2)c(C)n1-c1ccccc1	i	21µM*	-3%	?	-1%
CCC(C)(CCN1CCOCC1)N(Cc1cc2ccccc2n(C)c1=O)C(=O)C1CCCCC1 (stereo unspecified)	.	7%	-15%	.	.
O=c1[nH]c2ccccc2nc1-c1ccccc1	i	?	-4%	82%	4%
CCn1c2ccccc2c2cc(N)ccc21	?	-10%	-9%	-9%	0%
N#Cc1c(Cl)nsc1NC(=O)c1ccccc1	i	2.6µM*	?	0%	3%
COc1ccccc1NS(=O)(=O)c1ccc(C)c(C(=O)NC2CCN(Cc3ccccc3)CC2)c1	i	?	3%	-23%	5%
CCC(=O)N1CCc2cc(Br)cc(S(=O)(=O)N3CCC(C(=O)Nc4cccc(C)c4)CC3)c21	i	8.2µM*	-8%	-17%	-1%
COc1cc(NCCCCCCN)c2ncccc2c1OC	?	?	?	16µM*	-5%
CC1(C)CC(=O)C2=C(C1)OC1=C(C(=O)CC(C)(C)C1)C2c1cc([N+](=O)[O-])cc([N+](=O)[O-])c1O	i	?	?	-25%	4%
CC(C)(C)NC(=O)C(c1ccc(-c2ccccc2)cc1)N(C[C@H]1CC[C@@H]([C@@H]2CC[C@H](CO)O2)O1)C(=O)c1ccc2ccccc2c1 (stereo partly specified)	20µM*	?	?	?	-2%
COc1ccc(NC(=O)C2CCCN(c3ncnc4onc(C)c34)C2)cc1OC (stereo unspecified)	i	.	0%	-15%	3%
O=C(Nc1ccc(Cl)c(Cl)c1)Nc1ccc(N2CCCC2)c(S(=O)(=O)Nc2ccccc2Cl)c1	?	13µM*	?	?	0%
CC(=O)c1ccc(OCC(O)COc2ccc(C(C)=O)cc2)cc1	i	1%	3%	14%	0%
O=C(COC(=O)/C=C/c1ccccc1[N+](=O)[O-])Nc1ccc2[nH]c(=O)[nH]c2c1	i	-1%	2%	2%	11µM*
Cc1cccc(Oc2ccc(NC(=O)c3ccccc3C(=O)O)cc2)c1C	i	-2%	0%	4%	0%
O=C(NC1(C(F)(F)F)C(=O)Nc2c1c(=O)[nH]c(=O)n2CCc1ccccc1)c1ccc(Cl)cc1Cl (stereo unspecified)	i	1%	3%	10%	-1%
Cc1ccccc1OCC(=O)Nc1ccc2nc(SCC(=O)N3CCOCC3)sc2c1	.	?	0%	.	1%
CCCCCCCCCCCCCCCC[N+](C)(C)Cc1ccccc1	35µM*	.	.	32µM*	.
Cc1ccc(S(=O)(=O)c2c(N)n(/N=C/c3ccco3)c3nc4ccccc4nc23)cc1	i	?	-5%	4%	0%
